Inconclusive results are not listed. Calls of active or inactive are those of the source. Unless noted, calls come from the whole dose curve; as a rule, active = well fitted curve in the direction sought with a large enough effect in the repeat runs; inconclusive = weak or mixed curves; inactive = no such curve, though single readings can be large; an effect the other way counts as inactive or inconclusive.
How the values were obtained:
[1] = qHTS assay for small molecule agonists of the p53 signaling pathway (AID 651631; calls by dose curve; note: nearly all actives have a fitted effect of over 15% in size)
Summary of the method: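 We treat p53RE-bla HCT-116 cells with compounds for 16 h at 37 °C, add LiveBLAzer B/G FRET substrate for 2 h at room temperature, and measure fluorescence intensity.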

[2] = qHTS assay for small molecule agonists of the p53 signaling pathway - cell viability (AID 651633; calls by dose curve;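 note: p53RE-bla HCT reporter cells with a stable beta-lactamase p53 reporter; series mostly up to about 83 µM; nearly all actives have a fitted effect of over 30% in size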)
Summary of the method: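 p53RE-bla cells, seeded at 4,000 per well and rested 5 h at 37 C/5% CO2, received compounds in DMSO for 16 h at 37 C. CellTiter-Glo was then added, and luminescence was read after 30 min at room temperature to gauge cytotoxicity.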

[3] = qHTS assay for small molecule disruptors of the mitochondrial membrane potential - cell viability (AID 720634; calls by dose curve;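 note: human HepG2 liver cancer cells; series mostly up to about 83 µM; nearly all actives have a fitted effect of over 20% in size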)
Summary of the method: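 In this qHTS format, HepG2 cells plated overnight were pinned with compound, incubated 1 hr, and assayed for ATP luminescence with CellTiter-Glo after m-MPI dye addition.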

[4] = qHTS assay for small molecule disruptors of the mitochondrial membrane potential (AID 720635)
Summary of the method: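 HepG2 cells (2,000/well) attached overnight at 37C, then took compound for 1 hr at 37C, 5% CO2. Mito-MPS dye was added for 30 min; fluorescence was read at 490/535 nm (monomers) and 540/590 nm (aggregates).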

[5] = qHTS assay to test for compound auto fluorescence at 590 nm (red) in HepG2 cells (AID 720674)
Summary of the method: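 Compound auto-fluorescence is scored relative to Rose Bengal sodium, measured at 540/590 nm in live HepG2 cultures after 1 hr compound contact (37 C, 5% CO2).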

[6] = qHTS assay to test for compound auto fluorescence at 535 nm (green) in HepG2 cells (AID 720675)
[7] = qHTS assay to test for compound auto fluorescence at 460 nm (blue) in HEK293 cells (AID 720678)
Summary of the method: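 HEK293 cells (2,000 per well, medium with 10% dialyzed FBS) attached for 4-5 hr at 37C, then received compound and stood overnight at 37C, 5% CO2. Blue fluorescence was read at Ex/Em 405/460 nm and expressed relative to triamterene.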

[8] = qHTS assay to test for compound auto fluorescence at 590 nm (red) in HEK293 cells (AID 720679)
Summary of the method: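 HEK293 cells (2,000/well, medium with 10% dialyzed FBS) attached for 4-5 hr at 37C, received 23 nL compound and were incubated overnight at 37C, 5% CO2. Red fluorescence was then read at 540/590nm Ex/Em, referenced to Rose Bengal sodium.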

[9] = qHTS assay to test for compound auto fluorescence at 535 nm (green) in HEK293 cells (AID 720680)
[10] = qHTS assay to test for compound auto fluorescence at 460 nm (blue) in HEK293 cell free culture (AID 720681)
Summary of the method: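 Test compounds were pinned into cell-free culture medium (DMEM with 10% FBS) and fluorescence was read directly at Ex/Em 405/460 nm. Signals were expressed as fluorescence equivalents of triamterene, with DMSO vehicle as control.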

[11] = qHTS assay to test for compound auto fluorescence at 535 nm (green) in HEK293 cell free culture (AID 720682)
Summary of the method: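 Green-channel intensity (Ex/Em 485/535 nm) was recorded from compound-treated wells containing only DMEM with 10% FBS. Fluorescein provided the equivalency standard.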

[12] = qHTS assay to test for compound auto fluorescence at 590 nm (red) in HEK293 cell free culture (AID 720683)
Summary of the method: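 Tox21 10K library compounds were pinned into cell-free DMEM with 10% FBS and fluorescence was read at excitation 540 nm. Activity is expressed as Rose Bengal sodium equivalency.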

[13] = qHTS assay to test for compound auto fluorescence at 590 nm (red) in HepG2 cell free culture (AID 720684)
Summary of the method: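 Readout: intrinsic compound fluorescence at 590 nm emission after 540 nm excitation, scaled to Rose Bengal sodium. Matrix was cell-free MEM with 10% FBS; DMSO vehicle wells served as control.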

[14] = qHTS assay to test for compound auto fluorescence at 460 nm (blue) in HepG2 cell free culture (AID 720685)
Summary of the method: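 Cell-free plates of MEM plus 10% FBS received 23 nL compound or DMSO vehicle; blue-channel (405/460 nm) intensity scored against triamterene as reference fluorophore.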

[15] = qHTS assay to test for compound auto fluorescence at 535 nm (green) in HepG2 cell free culture (AID 720686)
[16] = qHTS assay to test for compound auto fluorescence at 460 nm (blue) in HepG2 cells (AID 720687)
Summary of the method: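 Cells (2,000/well in MEM with 10% FBS) attached overnight at 37 C, then were exposed to compound or DMSO for 1 hr at 37 C, 5% CO2. Fluorescence read at Ex/Em 405/460 nm, expressed as triamterene-equivalent signal.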

[17] = molecular target: Glucocorticoid receptor (Homo sapiens) (UniProt P04150); test: qHTS assay to identify small molecule agonists of the glucocorticoid receptor (GR) signaling pathway (AID 720691; active = well fitted activation curve with a large enough effect in the signal ratio in the repeat runs, not every such curve was filed as active; the % refers to the signal ratio)
Summary of the method: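 Measures GR pathway activation through a GRE-beta-lactamase reporter stably integrated in HeLa cells, with 18 h compound treatment at 37 C and fluorescence detection using a FRET substrate.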

[18] = molecular target: Glucocorticoid receptor (Homo sapiens) (UniProt P04150); test: qHTS assay to identify small molecule antagonists of the glucocorticoid receptor (GR) signaling pathway (AID 720692; active = well fitted inhibition curve with a large enough effect in the signal ratio in the repeat runs, not every such curve was filed as active; the % refers to the signal ratio)
Summary of the method: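 Tox21 10K library screened in concentration-response for blockade of dexamethasone (5 nM final)-induced GRE-bla reporter activity in HeLa cells; 18 h treatment, fluorescence read.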

[19] = qHTS assay for small molecules that induce genotoxicity in human embryonic kidney cells expressing luciferase-tagged ATAD5 (AID 651632); note: nearly all actives have a fitted effect of over 15% in size
Summary of the method: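 Concentration-response screen for ATAD5 upregulation in HEK293T luciferase reporter cells; 16 hr treatment at 37C, then luminescence after 30 min with Amplite at room temperature.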

[20] = qHTS assay for small molecules that induce genotoxicity in human embryonic kidney cells expressing luciferase-tagged ATAD5 - cell viability (AID 651634; calls by dose curve; note: nearly all actives have a fitted effect of over 25% in size)
Summary of the method: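 15.5 hr compound or vehicle exposure of HEK293T cells expressing luciferase-tagged ATAD5 at 37C; live-cell protease activity is read by fluorescence after 30 min of CellTiter-Fluor.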
% is set by controls: 0 for no effect and ±100 for the full control effect.

Chain of Glucocorticoid receptor (Homo sapiens) (P04150 whole entry, looked up): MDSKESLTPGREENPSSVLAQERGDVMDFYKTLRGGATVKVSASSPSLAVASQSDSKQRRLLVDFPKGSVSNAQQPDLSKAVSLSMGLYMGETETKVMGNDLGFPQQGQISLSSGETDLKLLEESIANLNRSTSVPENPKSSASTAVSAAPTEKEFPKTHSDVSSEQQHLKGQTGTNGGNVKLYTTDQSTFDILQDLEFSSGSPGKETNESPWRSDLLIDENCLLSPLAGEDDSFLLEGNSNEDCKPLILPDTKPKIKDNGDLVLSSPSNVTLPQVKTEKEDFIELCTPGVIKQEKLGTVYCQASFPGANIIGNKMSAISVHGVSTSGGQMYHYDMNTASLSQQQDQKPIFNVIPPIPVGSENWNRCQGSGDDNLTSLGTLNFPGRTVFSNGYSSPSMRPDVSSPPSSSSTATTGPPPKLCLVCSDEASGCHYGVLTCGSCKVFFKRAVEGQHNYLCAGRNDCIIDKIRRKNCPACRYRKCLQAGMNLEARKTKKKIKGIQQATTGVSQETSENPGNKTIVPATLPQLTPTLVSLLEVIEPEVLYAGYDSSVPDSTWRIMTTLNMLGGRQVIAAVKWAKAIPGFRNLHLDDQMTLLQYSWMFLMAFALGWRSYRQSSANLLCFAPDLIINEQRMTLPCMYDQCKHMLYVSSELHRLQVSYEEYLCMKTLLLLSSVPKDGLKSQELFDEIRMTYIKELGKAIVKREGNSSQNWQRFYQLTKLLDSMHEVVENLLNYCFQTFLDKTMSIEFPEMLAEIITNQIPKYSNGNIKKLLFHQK

CC(C)NCC(O)COc1cccc2[nH]ccc12 (configuration not stated)
inactive: outcome [1] | outcome [2] | outcome [3] | Potency [4] | outcome [5] | outcome [6] | outcome [7] | outcome [8] | outcome [9] | outcome [10] | outcome [11] | outcome [12] | outcome [13] | outcome [14] | outcome [15] | outcome [16] | Potency [17] | outcome [18]

OC[C@H](Cc1cccc(O)c1)[C@H](CO)Cc1cccc(O)c1
inactive: Potency [19] | outcome [2] | Potency [20] | outcome [3] | outcome [5] | outcome [6] | outcome [7] | outcome [8] | outcome [9] | outcome [10] | outcome [11] | outcome [12] | outcome [13] | outcome [14] | outcome [15] | outcome [16] | Potency [17] | outcome [18]

CN(C)c1ccc(C=O)cc1
inactive: Potency [19] | outcome [2] | Potency [20] | outcome [3] | outcome [5] | outcome [6] | outcome [7] | outcome [8] | outcome [9] | outcome [10] | outcome [11] | outcome [12] | outcome [13] | outcome [14] | outcome [15] | Potency [17]

C=C(C)C(=O)OCc1ccccc1
inactive: Potency [19] | outcome [2] | Potency [20] | outcome [3] | Potency [4] | outcome [5] | outcome [6] | outcome [7] | outcome [8] | outcome [9] | outcome [10] | outcome [11] | outcome [12] | outcome [13] | outcome [14] | outcome [16]

O=C(O)c1ccc(Cl)cc1Cl
inactive: Potency [19] | outcome [2] | Potency [20] | outcome [3] | Potency [4] | outcome [5] | outcome [6] | outcome [7] | outcome [8] | outcome [9] | outcome [10] | outcome [11] | outcome [13] | outcome [14] | outcome [15] | outcome [16] | Potency [17]

O=P(O)(O)OP(=O)(O)O
inactive: outcome [1] | outcome [2] | Potency [20] | outcome [3] | Potency [4] | outcome [5] | outcome [6] | outcome [7] | outcome [8] | outcome [9] | outcome [10] | outcome [13] | outcome [14] | outcome [15] | outcome [16] | Potency [17] | outcome [18]

C[Si](C)=O
inactive: activation [19] 0.434% [at 8.08 µM] | activity change, negative = cytotoxicity [2] 15.5% [at 8.08 µM] | activity, negative = cytotoxicity [20] 11.6% [at 8.08 µM] | activity change, negative = cytotoxicity [3] 4.91% [at 8.08 µM] | fluorescence, relative to Rose Bengal [5] -0.082% [at 9.17 µM] | fluorescence, % of fluorescein control [6] 0.004% [at 9.17 µM] | fluorescence, % of triamterene [7] -0.115% [at 9.17 µM] | fluorescence, % of fluorescent control [8] -0.238% [at 9.17 µM] | fluorescence, % of fluorescein [9] 0.04% [at 9.17 µM] | fluorescence, % of fluorescent control [10] -0.225% [at 9.17 µM] | fluorescence, % of Rose Bengal [13] -0.0951% [at 9.17 µM] | fluorescence, % of fluorescent control [14] -0.0659% [at 9.17 µM] | fluorescence, % of fluorescein control [15] 0.113% [at 9.17 µM] | fluorescence, % of fluorescent control [16] -0.132% [at 9.17 µM] | activation [17] 1.09% [at 6.9 µM]

C[C@@H](Oc1ccc(CNC(=O)c2cccnc2Oc2ccc3c(c2)OCO3)c(F)c1)C(=O)O
inactive: Potency [19] | outcome [2] | Potency [20] | outcome [3] | outcome [5] | outcome [6] | outcome [7] | outcome [8] | outcome [9] | outcome [10] | outcome [11] | outcome [12] | outcome [13] | outcome [14] | outcome [15] | Potency [17] | outcome [18]

CC(=O)N[C@@H](CCC(=O)O)C(=O)O
inactive: Potency [19] | outcome [2] | Potency [20] | outcome [3] | Potency [4] | outcome [5] | outcome [6] | outcome [7] | outcome [8] | outcome [9] | outcome [10] | outcome [13] | outcome [14] | outcome [15] | outcome [16] | Potency [17]

CCCCC(CC)COCCO (configuration not stated)
inactive: Potency [19] | outcome [2] | Potency [20] | outcome [3] | Potency [4] | outcome [5] | outcome [6] | outcome [7] | outcome [8] | outcome [9] | outcome [10] | outcome [12] | outcome [13] | outcome [14] | outcome [15] | outcome [16] | Potency [17]

Reference: PubChem BioAssay (Tox21)
